The values below come from PubChem BioAssay AID2314 (National Center for Advancing Translational Sciences (NCATS), 2010).

Among all 300,000 compounds or so, about 37,000 (12%) were called active. Cut-off read from the data, not from the text of the source: active = max response mostly above about 13% (no sharp cut-off); inactive = mostly below about 14%. The sample as a whole holds a higher share of actives than the screen did.

The test is described as follows: Cycloheximide Counterscreen for Small Molecule Inhibitors of Shiga Toxin. Note: read at 38.3 µM for the half of the compounds with a filed dose; 0% is about no effect. The following applies: cell reporter, cycloheximide protein synthesis inhibition counterscreen; hits give high values. On the technique in general: The purpose of a counterscreen is to sort out artefacts and off-target activity.
On to `Cc1cccc(C(=O)c2cccc(C)c2)c1`, for which the max response was 0.416% (inactive).
`Cn1c(CCNS(=O)(=O)c2ccc(F)cc2)nnc1SCc1cccnc1`: the max response is -3.41% (inactive).
As for `S=C(Nc1ccc(Br)cc1Cl)NC1CCN(Cc2ccccc2)CC1`, the max response is -4.37% (inactive).
Regarding `Cc1nc(-c2ccc(Cl)cc2)sc1C(=O)NN`, the max response is 0.842% (inactive).
In the case of `O=C(NCC1CCCO1)c1cc2c([nH]c3ccccc32)c(-c2ccc(F)cc2)n1` (stereo not given), the max response is -1.44% (inactive).
To `Cc1c(NC(=O)c2coc(=O)c(Br)c2)c(=O)n(-c2ccccc2)n1C` belongs 10.1% (inactive); to `Cc1cccc(CSc2ccc(-c3cccs3)nn2)c1`, 35% (active).
Take `Cc1ccc(CN2CCN(c3ncccn3)CC2)c(C)c1`: the max response was 1.42% (inactive).
Take `O=C(Nc1ccc(F)cc1)N1CCN(c2ccc(F)cc2)CC1`: the max response was 1.7% (inactive).
As for `O=C(CN(Cc1ccccc1)C(=O)CCC(=O)Nc1ccccn1)NCCc1ccccc1`, the max response was -3.42% (inactive).
To `CC(C)n1c(=O)[nH]c2cc(C(=O)Nc3ccccc3)ccc21` belongs -2.19% (inactive); to `[O-][N+]12CCCCC1CCCC2CO` (stereo not given), -2.81% (inactive); to `O=C(N/N=C/C=C/c1ccco1)c1cccs1`, 46% (active).
Regarding `Cc1cccc(CCNC(=O)Cn2ncc3c([nH]c4ccc(C)cc43)c2=O)c1`, the max response was -2.84% (inactive).
Turning to `CC(O)C(NS(=O)(=O)c1ccc(Cl)cc1)C(=O)OCc1cc([N+](=O)[O-])cc2c1OCOC2` (stereo not given), the max response was -0.904% (inactive).
On to `Cc1ccc(OCCCCc2c(C)n[nH]c2C)cc1`, for which the max response was 7.68% (inactive).
`CCS(=O)(=O)C1=NSC2=NC(=O)/C(=C\c3cc(C)n(-c4cccc(OC)c4)c3C)C(=N)N21`: the max response is 3.96% (inactive).
With `O=C(Nc1ccccc1)Nc1ccc(C(F)(F)F)cn1`, the max response is 13% (inactive).
As for `C=CCN(C(=O)c1cc(C)cc(C)c1)C1(C(=O)Nc2ccccc2)CCN(C(C)C)CC1`, the max response is 7.82% (inactive).
To `Cn1c(CNC(=O)C(C)(C)C)nc2ccccc21` belongs -0.534% (inactive); to `Cc1cccc(C)c1NC(=O)c1ccc(CN2CCc3ccccc3C2)cc1`, -1.05% (inactive).
Regarding `O=C(CN1CCN(S(=O)(=O)/C=C/c2ccccc2)CC1)Nc1ccc(N2CCOCC2)cc1`, the max response is -1.05% (inactive).
For `CC(c1ccco1)N(C(=O)c1ccc(S(=O)(=O)N2CCCCC2)cc1)c1ccccn1` (stereo not given), the max response is 15.1% (active).
As to `COc1ccccc1OCCNC(=O)c1cc([N+](=O)[O-])cc([N+](=O)[O-])c1`, the max response is 6.58% (inactive).
For the compound `COc1ccc(S(=O)(=O)n2nc(C)c(S(=O)(=O)N3CCOCC3)c2C)cc1`, the max response is -1.99% (inactive).
`Cc1ccc(C(=O)OC2CCCN(C)C2)cc1` (stereo not given): the max response is 6.14% (inactive).
To `CCN(CC)CCN1C(=O)C2C(C(=O)Nc3ccc(Br)cc3)C3C=CC2(O3)C1C(=O)NC1CCCCC1` (stereo not given) belongs -5.6% (inactive); to `O=S1(=O)CCN(Cc2ccccc2Cl)CC1`, -2.05% (inactive).
Take `COc1ccc(N2CCN(C(C)=C3C(=O)c4ccccc4C3=O)CC2)cc1`: the max response is 40.7% (active).
Consider `Cc1ccc(S(=O)(=O)N(CC(=O)NCCSC2CCCCC2)c2ccccc2F)cc1`, for which the max response is -3.31% (inactive).
For the compound `CC(=O)Nc1cccc(-c2cnc3ccccc3n2)c1`, the max response is 34.8% (active).
Take `CC1=C(C(=O)OC2CCCCC2)C(c2cccnc2)n2ncnc2N1` (stereo not given): the max response is -3.65% (inactive).
To `CCCC1CCC(=NNC(=S)NCCc2ccccc2)CC1` (stereo not given) belongs 13.6% (inactive).
In the case of `O=C(Cc1cccs1)Nc1nnc(SCc2ccc(F)cc2)s1`, the max response was -3.78% (inactive).
`Cc1ccc(C(=O)NNC2=Nc3cc([N+](=O)[O-])ccc3OC2)cc1`: the max response is 20.2% (active).
As for `O=C(NCc1ccccc1Cl)C1CCCO1` (stereo not given), the max response is -1.7% (inactive).
As to `COc1ccc(CC(=O)N/N=C(\C)c2ccccn2)cc1`, the max response is -3.12% (inactive).
As to `Cc1ccc(CNC(=O)Cc2cn(C)c3ccccc23)cc1`, the max response was 11.6% (inactive).
With `COc1cc(C(=O)NC2CCN(Cc3ccccc3)CC2)cc(Cl)c1OC(C)C`, the max response was -3.58% (inactive).
As to `COc1ccc(NC2CCCN(C(=O)c3ccncc3)C2)cc1` (stereo not given), the max response is -1.48% (inactive).
`CSc1ncccc1C(=O)Nc1nc2ccc(F)cc2s1`: the max response is 53.4% (active).
Turning to `Cc1ccc(O)c(CNc2nc3ccccc3[nH]2)c1`, the max response was 19.7% (active).
For the compound `COc1cccc(C(=O)NNC(=O)/C=C/c2ccccc2)c1`, the max response was 0.531% (inactive).
Take `NC(=O)Cc1ccc2c(c1)[nH]c1ccccc12`: the max response was 4.3% (inactive).
Turning to `CC(=O)c1ccc(NC(=O)CCNS(=O)(=O)c2cc(Br)cnc2N)cc1`, the max response is -6.69% (inactive).
As for `C(=N/N1CCN(c2ccccc2)CC1)/c1cccs1`, the max response is 36.9% (active).
As to `O=C(NCCc1ccccn1)c1cccnc1Oc1ccc(Cl)cc1`, the max response is 0.291% (inactive).
As for `CCC(=O)Nc1ccc(C(=O)NNC(=O)c2ccc(Cl)cc2)cc1`, the max response is -0.754% (inactive).
To `COc1ccccc1C(=O)CSc1cccc[n+]1[O-]` belongs 9.7% (inactive); to `Cc1ccc2c(C)c(C(=O)N(C)CCC3CCCCO3)oc2c1C` (stereo not given), 17.8% (inactive); to `COCCCNC(=S)N1CCCC(c2nc3cc(C)c(C)cc3[nH]2)C1` (stereo not given), 13.5% (inactive).
To `CC(Oc1ccc(Br)cc1Br)C(=O)NC1CCCC1` (stereo not given) belongs -1.67% (inactive).
As for `CC1CCCCN1C(=S)NCc1ccccc1` (stereo not given), the max response was 0.333% (inactive).
On to `COc1ccc(O)c(C(=O)c2cnc3c(c2)c(-c2ccc(F)cc2)c(C#N)c(=O)n3C)c1`, for which the max response was 11.3% (inactive).
As for `Cc1cccn2c(=O)c3cc(C(=O)NCCN4CCOCC4)c(=N)n(Cc4cccnc4)c3nc12`, the max response is -3.88% (inactive).
As to `CSc1ccc(CNC(=O)c2ccc(NC(=O)C3=CSCCO3)cc2)cc1`, the max response is 3.98% (inactive).
For the compound `COC(=O)c1ccc(NC(=O)CSc2nnc(-c3ccncc3)n2C)cc1`, the max response was 0.526% (inactive).
Turning to `Cc1cccc(C)c1NC(=S)N1CCCCCC1`, the max response is -7.53% (inactive).
To `O=C(COc1ncnc2c(Cl)cc(Cl)cc12)N1CCN(S(=O)(=O)c2ccccc2)CC1` belongs 4.8% (inactive).
On to `CCCCOc1ccc(N(CC(=O)NCC2CCCO2)C(=O)CCC(=O)Nc2cc(C)ccn2)cc1` (stereo not given), for which the max response is -1.91% (inactive).
On to `C/C(=N/NC(=O)c1ccc(Br)o1)c1ccc(C)o1`, for which the max response is 78.1% (active).
For the compound `O=C(Cn1cnc2ccccc2c1=O)Nc1cccc(S(=O)(=O)N2CCCCC2)c1`, the max response was 7.05% (inactive).
To `O=C1N/C(=C/c2cccs2)C(=O)N1Cc1ccc(F)cc1` belongs -5.73% (inactive).
Consider `Cc1oc2c(F)c(F)c(F)c(F)c2c1S(=O)(=O)Nc1cccc(C(F)(F)F)c1`, for which the max response is 2.32% (inactive).
In the case of `CC[C@H](C)[C@H](NC(=O)[C@H](Cc1cnc[nH]1)NC(=O)[C@@H](N)CCC(=O)O)C(=O)N1CCC[C@H]1C(=O)N[C@@H](C)C(=O)O`, the max response is -2.98% (inactive).
With `O=C1COc2ccc(C(=O)COC(=O)C3CC(O)CN3S(=O)(=O)c3ccc(Cl)cc3)cc2N1` (stereo not given), the max response was -1.44% (inactive).
Consider `Cc1ccc(C(=O)Nc2nnc(C3=COCCO3)o2)cc1C`, for which the max response is 14.8% (active).
To `O=C(Nc1ccc(F)cc1)c1cc2c(s1)CCCC2` belongs 34.8% (active); to `O=S(=O)(Oc1ccccc1C(=S)N1CCOCC1)c1ccc(Cl)cc1`, -1.08% (inactive); to `Cc1nn(CC(=O)Nc2ccc3c(c2)nc(CN2CCCCC2)n3C)c(=O)c2ccccc12`, 9.68% (inactive).
Consider `O=C(CC(=O)N/N=C\c1cccc(Cl)c1Cl)NCc1ccccc1`, for which the max response was 8.71% (inactive).
`C=CCn1c(=NC(=O)c2cccs2)sc2cc(NC(C)=O)ccc21`: the max response is 16.5% (active).
To `COC(=O)C1CCCCN1C(=O)c1ccc(OC2CCN(C(C)=O)CC2)c(OC)c1` (stereo not given) belongs -4.09% (inactive); to `O=C(NCc1ccco1)/C(=C\c1cccc([N+](=O)[O-])c1)NC(=O)c1ccco1`, -3.43% (inactive); to `CC(C)(C)c1ccc(NC(=O)NCc2ccco2)cc1`, 47.3% (active).
On to `O=[N+]([O-])c1ccccc1NCc1ccc(Cl)cc1`, for which the max response was 19.5% (active).
`O=C(NC1CCN(Cc2ccccc2)CC1)c1ccc(Oc2cc(Cl)cc(Cl)c2)o1`: the max response was -0.55% (inactive).
Consider `CCOC(=O)c1ccc(NC(=O)CSc2ncccn2)cc1`, for which the max response is 26.6% (active).
As to `O=C(c1ccc(Cl)c(Cl)c1)N1CCCC1`, the max response was -2.63% (inactive).
As to `COc1ccccc1-c1cc(C(=O)NCCCn2ccnc2)no1`, the max response is -1.18% (inactive).
Consider `O=S(=O)(c1ccc(Cl)cc1)N1CCCN(c2ccc(C(F)(F)F)cn2)CC1`, for which the max response was -1.58% (inactive).
For the compound `Cc1cccc(NC(=O)c2cc(S(=O)(=O)N3CCC4(CC3)OCCO4)ccc2F)c1`, the max response is -1.02% (inactive).
For the compound `Cc1ccccc1NC(=O)C(C)c1ccc(-c2ccccc2)c(F)c1` (stereo not given), the max response is -5.36% (inactive).
Consider `O=C(CCN1C(=O)c2ccccc2C1=O)NCCCn1ccnc1`, for which the max response was 4.07% (inactive).
With `O=C(O)CCCCCCCCc1cn(CN2C(=O)c3ccccc3C2=O)nn1`, the max response was 1.15% (inactive).
Take `CC(C)(C)c1ccc(SCCc2ccncc2)cc1`: the max response was 12.3% (active).
Take `CCO[C@@H]1OC(C(=O)NCc2nc3ccccc3[nH]2)=C[C@H](C2CCCCC2)[C@H]1CCCO`: the max response is -1.94% (inactive).
In the case of `Cc1ccc(O)c(-c2cc(C(=O)NCc3ccccc3)[nH]n2)c1`, the max response was 11.1% (inactive).
For the compound `COc1ccc(-c2cc3nc(C)c(CCC(=O)NC(C)CCc4ccco4)c(C)n3n2)c(OC)c1` (stereo not given), the max response was 8.95% (inactive).
For the compound `COc1cccc(/C=N/NC(=O)c2[nH]nc3c2CCc2ccccc2-3)c1O`, the max response was 6.14% (inactive).
